Compounds without any hit were thinned out: in the full panel of roughly 83,000, 20% have a hit.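 Method: cells in 96-well plates; compound added at one concentration; 48 h incubation; percent growth measured; values under 10 scored active.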 Active and inactive are the calls of the source.
Legend:
Experiment in all cases: NCI-60 one-dose screen, 48 h (100 = growth as untreated, 0 = no growth, -100 = all killed)
Conditions in all cases: 10 µM unless noted
T-47D breast = system: T-47D breast
BT-549 breast = system: BT-549 breast
MDA-MB-435 melanoma = system: MDA-MB-435 melanoma
SW-620 colon = system: SW-620 colon
MCF7 breast = system: MCF7 breast
HCC-2998 colon = system: HCC-2998 colon
KM12 colon = system: KM12 colon
HCT-116 colon = system: HCT-116 colon

Measured: growth

CC(=O)CCS(=O)c1ccccc1 (stereo not given)
inactive: T-47D breast 100% | BT-549 breast 119% | MDA-MB-435 melanoma 111% | SW-620 colon 98% | MCF7 breast 91.6% | HCC-2998 colon 91.7% | KM12 colon 97.9%

Oc1ccc([S+](c2ccc(O)cc2)c2ccc(O)cc2)cc1
inactive: T-47D breast 107% | BT-549 breast 107% | MDA-MB-435 melanoma 107% | SW-620 colon 107% | MCF7 breast 98.8% | HCC-2998 colon 106% | KM12 colon 107%

COc1cc(C(=O)Nc2ccc(N(C)C)cc2)cc(OC)c1OC
active: MDA-MB-435 melanoma 1.26%
inactive: T-47D breast 91.1% | BT-549 breast 96.7% | SW-620 colon 85.9% | MCF7 breast 77.8% | HCC-2998 colon 92.1% | KM12 colon 81%

Cc1ccc(C(=O)NN)cc1
inactive: T-47D breast 109% | BT-549 breast 98.8% | MDA-MB-435 melanoma 109% | MCF7 breast 99.7% | HCT-116 colon 100% | HCC-2998 colon 99.5%

CC(=O)/C(=C\c1c(-c2ccccc2)[nH]c2ccccc12)S(=O)(=O)c1ccccc1
inactive: T-47D breast 13% | BT-549 breast 16.9% | SW-620 colon 12.1% | MCF7 breast 10.1%
active: MDA-MB-435 melanoma 5.41% | HCC-2998 colon 4.79% | KM12 colon -10.1%

N=C(N)c1ccc(-c2ccc(-c3cc(Cl)cc(Cl)c3)s2)cc1
active: T-47D breast -54% | BT-549 breast -45.7% | MDA-MB-435 melanoma -90.2% | SW-620 colon -70.9% | MCF7 breast -72.5% | HCC-2998 colon -65.2% | KM12 colon -77.4%

CC[n+]1c(C)ccc2cc(C)ccc21
inactive: T-47D breast 91.3% | BT-549 breast 95% | MDA-MB-435 melanoma 118% | SW-620 colon 99.5% | MCF7 breast 94.1% | HCT-116 colon 97.1% | KM12 colon 80.7%

Nc1ccc(S(=O)(=O)c2ccc(NO)cc2)cc1
inactive: T-47D breast 96.9% | BT-549 breast 80% | MDA-MB-435 melanoma 97.3% | SW-620 colon 104% | MCF7 breast 95.1% | HCT-116 colon 98.9% | HCC-2998 colon 92.6% | KM12 colon 116%

CCNc1nnc(COc2ccc(CNC(=O)CCCC/C=C/C(C)C)cc2OC)o1
inactive: T-47D breast 81% | BT-549 breast 102% | SW-620 colon 110% | MCF7 breast 95.2% | HCT-116 colon 87.2% | HCC-2998 colon 103% | KM12 colon 98.2%

COc1ccccc1Nc1nnc(COc2ccc(CNC(=O)CCCC/C=C/C(C)C)cc2OC)o1
inactive: T-47D breast 76.1% | BT-549 breast 85.6% | SW-620 colon 105% | MCF7 breast 87.1% | HCT-116 colon 86.8% | HCC-2998 colon 105% | KM12 colon 95.5%

CC1=C(C)C[C@]2(C(=O)O[C@H]3CCCC[C@@H]32)[S@](=O)C1
inactive: T-47D breast 105% | BT-549 breast 91.6% | SW-620 colon 110% | MCF7 breast 95% | HCT-116 colon 108% | HCC-2998 colon 95% | KM12 colon 101%

N=C(N)c1ccc(-c2ccc(-c3ccc(F)cc3)s2)cc1
active: T-47D breast -57.5% | BT-549 breast -19.9% | SW-620 colon -87.9% | MCF7 breast -83.5% | HCT-116 colon -83.3% | HCC-2998 colon -77.5% | KM12 colon -87.3%

CCCCCCNc1nc(N2CCOCC2)c2[nH]c(NCCCCCC)nc2n1
active: T-47D breast -70.4% | BT-549 breast -81.4% | MDA-MB-435 melanoma -58.6% | MCF7 breast -88.4% | HCT-116 colon -100% | HCC-2998 colon -100% | KM12 colon -89.9%

CCOC(=O)c1cc(-c2ccc(OC)cc2)[nH]c1NNC(=O)CCOC
inactive: T-47D breast 95.2% | BT-549 breast 91.9% | SW-620 colon 101% | MCF7 breast 113% | HCT-116 colon 93.8% | HCC-2998 colon 122% | KM12 colon 118%

O=C1c2cc([N+](=O)[O-])ccc2-c2cc(Cl)c(NC(=O)C(F)(F)F)cc21
inactive: T-47D breast 85.2% | BT-549 breast 108% | MDA-MB-435 melanoma 114% | MCF7 breast 35.8% | HCT-116 colon 104% | HCC-2998 colon 104% | KM12 colon 114%

CN1C(=O)C(=Cc2coc3ccc(Br)cc3c2=O)C(=O)N(C)C1=O
inactive: T-47D breast 101% | BT-549 breast 106% | MDA-MB-435 melanoma 109% | MCF7 breast 88.3% | HCT-116 colon 95.2% | HCC-2998 colon 98.5% | KM12 colon 114%

O=C(N/N=C/c1cc(Cl)ccc1O)C(=O)N/N=C/c1cc(Cl)ccc1O
inactive: T-47D breast 73.5% | BT-549 breast 86.9% | SW-620 colon 61.3% | MCF7 breast 61.3% | HCT-116 colon 60.2% | HCC-2998 colon 59.5% | KM12 colon 59.1%

N#CC1=C(N2CCOCC2)NC2c3ccccc3Sc3ccccc3N2C1=N (stereo not given)
inactive: T-47D breast 85.8% | BT-549 breast 97.2% | MDA-MB-435 melanoma 107% | MCF7 breast 98.4% | HCT-116 colon 97.2% | HCC-2998 colon 104% | KM12 colon 110%

CC(=O)c1ccc2c(c1)c1ccccc1n2C
inactive: T-47D breast 103% | BT-549 breast 96.1% | SW-620 colon 113% | MCF7 breast 86.4% | HCT-116 colon 96.7% | HCC-2998 colon 100% | KM12 colon 97.9%

Cc1c(C(N)=O)sc2c1c(=O)n(Cc1ccccc1)c1nnc(S(C)(=O)=O)n21
inactive: T-47D breast 89.4% | BT-549 breast 78.9% | SW-620 colon 94.3% | MCF7 breast 73.3% | HCT-116 colon 79.6% | HCC-2998 colon 103% | KM12 colon 109%

COc1cc(N2C(=O)C=CC2=O)ccc1N1C(=O)C=CC1=O
inactive: T-47D breast 77.4% | BT-549 breast 95.3% | SW-620 colon 85.4% | MCF7 breast 98.8% | HCT-116 colon 107% | HCC-2998 colon 114% | KM12 colon 109%

COC(=O)/C(Br)=C/c1c[nH]c2ccc(Br)cc12
inactive: T-47D breast 72% | BT-549 breast 88.7% | SW-620 colon 94.4% | MCF7 breast 75% | HCT-116 colon 69.1% | HCC-2998 colon 102% | KM12 colon 92%

N#CCCCCCCCCCCC#N
inactive: T-47D breast 96.2% | BT-549 breast 102% | MDA-MB-435 melanoma 91.9% | MCF7 breast 104% | HCT-116 colon 105% | HCC-2998 colon 95% | KM12 colon 111%

N#Cc1ccc(NC2c3ccccc3CC2O)cc1 (stereo not given)
inactive: T-47D breast 103% | BT-549 breast 99.2% | MDA-MB-435 melanoma 117% | MCF7 breast 95.8% | HCT-116 colon 101% | HCC-2998 colon 105% | KM12 colon 112%

CN(C)CCOC(=O)C(C)(C)C
inactive: T-47D breast 103% | BT-549 breast 112% | SW-620 colon 91.6% | MCF7 breast 99.3% | HCT-116 colon 103% | HCC-2998 colon 110% | KM12 colon 106%
